Source: PubChem BioAssay
Results with a measured potency or affinity are listed apart. Active and inactive are the calls of the source.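 The calls were made as follows: active = dose-response curve with midpoint inside the tested range, moderate steepness, significant amplitude and little compound fluorescence or bead-attachment interference; inactive = the rest.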

Biological target: GTPase HRas (Homo sapiens) (UniProt P01112)
Experiment: activated Ras mutant GTP binding inhibitors, dose response, biochemical, multiplex bead flow cytometry (AID 1341);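 also: GST-tagged constitutively activated Ras mutant immobilized on beads and multiplexed with other GTPases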
Conditions: bead-based flow cytometry, Bodipy-FL-GTP binding; series mostly up to 100 µM

outcome, inactive:
O=C(c1cccnc1SCCc1ccccc1)N1CCOCC1, COc1cc(/C=N/NC(=O)CCN2CCN(c3ccccc3)CC2)cc(OC)c1OC, O=C(O)c1ccc(CNCc2ccccc2Cl)s1, CCN(CC)c1ccc(/C=N/OCC(=O)Nc2cccc(C)c2)cc1, CCc1ccccc1NCc1sc(C(=O)O)cc1C, COc1ccc(-c2nn3c(-c4ccco4)nnc3s2)cc1OC, CS(=O)(=O)Nc1ccc(Br)cc1C(=O)c1ccccc1, Cn1c(N/N=C/c2cccs2)nc2c1c(=O)n(Cc1ccccc1)c(=O)n2C, Cc1ccc(C(C)C)c(OCCSc2nc3ccccc3n2CC(=O)O)c1, OCC(CO)(CO)NCc1ccc(-c2ccccc2)cc1, CCC(Oc1ccc2ccccc2c1)C(=O)O (centres undefined), CCOc1ccccc1C1C(C(=O)OC)=C(N)OC2=C1C(=O)CCC2 (centres undefined), O=C(O)c1ccc(COc2ccc(F)cc2)o1, COc1cc2[nH]c(=S)nc(NCCc3ccc(C)cc3)c2cc1OC, CC(C)(C)c1ccc(OCCn2cc(C(=O)O)c3ccccc32)cc1, COc1ccc(C2=Nn3c(nnc3-c3ccccc3)SC2)cc1OC, COc1cc(/C=N/Nc2nn3cnnc3c3ccccc23)ccc1O, Cc1ccc(Nc2cc(C(=O)O)c3ccccc3n2)c(C)c1, COc1cc2c(C)nc3c(c(C)nn3-c3ccccc3)c2cc1OC, O=C(O)c1ccc(CNCc2ccc(F)cc2)cc1, COc1ccc(CC(C)N2CCN(Cc3ccccc3)CC2)c(OC)c1 (centres undefined), O=C(Cn1nc(-c2ccccc2)c2ccccc2c1=O)Nc1ccccn1, CCCN(CC1CC1)C(=S)Nc1ccc(Oc2ccccc2)cc1, Cc1cccc(CNc2nc(C)ccc2C(=O)O)c1, CC(SC(=S)N(C)Cc1cccs1)C(=O)O (centres undefined), O=c1c2ccccc2nc2c3ccccc3c(NCc3cccnc3)nn12, COc1ccc(C(=O)N/C(=C\c2cccc([N+](=O)[O-])c2)C(=O)Nc2cccc(C(=O)O)c2)cc1, O=C(O)c1ccc(CSCc2ccccc2Cl)o1, O=C(C#Cc1cccc(O)c1)c1ccc([N+](=O)[O-])cc1, CCOc1ccc(-n2nc3c(=O)[nH]nc(C)c3c2C)cc1, O=C(CNC(=O)Cc1ccccc1)N=Nc1c(O)n(Cc2ccc3c(c2)OCO3)c2ccccc12, CCOC(=O)c1c(-c2ccccc2)csc1NC(=O)/C(C#N)=C/c1ccc(O)c(OC)c1, C/C(=N\Nc1cc(C)nc(-c2ccccc2)n1)c1cccc([N+](=O)[O-])c1, C=CCn1c(SCC(=O)Nc2ccc3c(c2)OCO3)nnc1-c1cc(Br)ccc1O, CC(C)OCCCn1c(=NC(=O)c2ccncc2)c(C#N)cc2c(=O)n3ccccc3nc21, COc1cccc(NC(=O)CSc2nc3c([nH]c4ccccc43)c(=O)n2C)c1, COc1ccc(OCCSc2nc3nc(C)cc(C)n3n2)cc1, CCc1nnc(NC(=O)CSc2nnc(CNc3ccc(F)cc3)n2C2CCCCC2)s1, CCOC(=O)c1ccc2ncc(-c3ccccc3)nc2c1
